Laboratory results from PubChem BioAssay.
Values joined by “and” are separate entries in the source; they are usually repeats but may differ in a detail not shown here. Equal entries are not always repeated. Active and inactive are the calls of the source.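 Rule for the calls: active = percent response above a set limit, the screen-wide mean plus 3 SD (cut at about 130% in these data); inactive = the rest.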

assay: modulators of CIT2-GFP expression in yeast, primary screen, S. cerevisiae, GFP fusion, multiplex flow cytometry (AID 1870); conditions: 3 h, at 10 µM, active compounds read high;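 note: barcoded CIT2-GFP strain pooled with four other GFP strains with rapamycin as positive control; median GFP fluorescence per well over plate mean of DMSO wells so 100% = DMSO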

Percent response of DMSO control, inactive:
COc1cc(C2NCCc3c2[nH]c2ccccc32)ccc1OC(C)C (stereo not given) 106%
O=C(CSCc1ccccc1)NCCCN1CCOCC1 104%
O=C(N1CCCCC1)C1(c2ccccc2)CCOCC1 92%
CCCC(=O)O[C@]1(C(=O)COC(C)=O)CC[C@H]2[C@@H]3C[C@H](F)C4=CC(=O)C=C[C@]4(C)[C@@]3(F)[C@@H](O)C[C@@]21C 109%
O=c1ccc2c(o1)/C(=C/C=C(Cl)Cl)CCC2 90.1%
COc1cc(Cc2cnc(N)nc2N)cc(OC)c1OC 91.9% and 102%
O=C(CC(NC(=O)OCc1ccccc1)C(=O)O)OCc1ccccc1 (stereo not given) 107%
O=c1c(-c2ccccc2)c(O)c2cccc3c2n1CCC3 95.7%
O=C(O)C1CCN(C(=O)COc2ccc3c4c(c(=O)oc3c2)CCC4)CC1 101%
CCOC(=O)c1cccc(P(C)(C)=O)c1 114%
O=C(O)c1cc2cc(F)ccc2[nH]1 105%
O=C(O)c1ccccc1C(=O)OCCCCOC(=O)c1ccccc1C(=O)O 105%
Cn1nc(-c2ccc(Cl)cc2)nc2c(=O)n(C)c(=O)nc1-2 74.4%
O=c1[nH]c(=O)n([C@H]2C[C@H](O)[C@@H](CO)O2)cc1C(F)(F)F 97.8%
COc1ccc(-c2cc(C(=O)N3CCOCC3)c3cc(C)ccc3n2)cc1 101%
Cc1ccc2c(c1)c1c3n2CCCN(Cc2ccccc2)C3CCC1 (stereo not given) 105%
CCCCCCCC(=O)OCC(O)CO (stereo not given) 97.8%
S=C(c1ccc2c(c1)OCO2)N1CCCCC1 104%
COc1cc2cc(C)nc(Cc3cccc4ccccc34)c2cc1OC 98.2%
CCn1cc(C(=O)O)c(=O)c2ccc(C)nc21 92.4%
c1coc(-c2nnc3n2C2(CCCC2)Cc2ccccc2-3)c1 97.9%
COc1ccc(Cc2noc(CN(C)CCN3CCc4ccccc4C3)n2)cc1OC 109%
CC1(C)c2ccccc2N2CC(=O)NC21/C=C/c1ccco1 (stereo not given) 110%
CC12CC(c3ccccc3O1)C(C(=O)N1CCOCC1)C(=O)N2 (stereo not given) 101%
O=C1CC(c2ccc(OCCCCCOc3ccc(C4CC(=O)NC4=O)cc3)cc2)C(=O)N1 (stereo not given) 97.8%
O=c1[nH]c(=O)n(C2CCCO2)cc1F (stereo not given) 97.9%
NC(N)=NC(=O)Cc1c(Cl)cccc1Cl 97.8%
CCOC(=O)Cn1c(C)cc(=O)c2ccccc21 91%
Cc1ccc(C(=O)Nc2ccccc2C(=O)NC(C(=O)O)C(C)C)cc1 (stereo not given) 89.1%
Cc1cc(O)c2/c(=N\N)c(-c3csc(C)n3)coc2c1 102%
O=C(CN1C(=O)/C(=C/c2cccc(Br)c2)SC1=S)Nc1cccnc1 101%
COc1ccc2[nH]c(CN3CCN(CC(C)C)C(CCO)C3)c(C)c2c1 (stereo not given) 94.8%
CC[N+](C)(C)c1cccc(O)c1 112%
COc1cccc2c(=O)c(C/C=C(/C)Cl)c(C)[nH]c12 101%
O=C(N/N=C/c1ccc([N+](=O)[O-])o1)c1ccc(O)cc1 112%
CC(=O)N1CCn2c3c(c4cc(C)ccc42)CCCC31 (stereo not given) 98.3%
Cc1ccc(CN2CCN(CCCc3ccccc3)CC2CCO)cc1 (stereo not given) 106%
CCC(C(=O)Nc1ccc2c(c1)OCCO2)c1ccccc1 (stereo not given) 101%
CN(C)CCC=C1c2ccccc2CCc2ccccc21 93.9%
CN(C)c1ccc(CNCCC(Cc2ccccc2)c2ccco2)cc1 (stereo not given) 108%
